Experimental data published in PubChem BioAssay AID1159580 (chemical genetic matrix, 2015).
The campaign covered roughly 5,500 compounds. About 2,000 (36%) were called active. Inconclusive results (about 18%) are left out. Cut-off read from the data, not from the text of the source: active = normalized growth mostly below about 0.91 (no sharp cut-off); inconclusive = no clear call, values can overlap the other calls; inactive = mostly above about 0.92. The list shows a part of the results.

Experiment: chemical genetic growth profiling, strain panel (AID 1159580);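 note: tested at 20 µM; growth read once vehicle control cultures reached saturation at 30 °C; 1 = growth at the plate median or of vehicle wells; lower values mean less growth of the strain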
Settings: S. cerevisiae deletion strains, growth OD
[1] = locus YAL013W, strain DEP1, hits give low values
[2] = locus YBR229C, strain ROT2, hits give low values
[3] = locus YDL101C, strain DUN1, hits give low values
[4] = locus YDR150W, strain NUM1, hits give low values
[5] = locus YEL061C, strain CIN8, hits give low values
[6] = locus YGR078C, strain PAC10, hits give low values
[7] = locus YHR030C, strain SLT2, hits give low values
[8] = locus YHR087W, strain rtc3, hits give low values
[9] = locus YJR043C, strain POL32, hits give low values
[10] = locus YJR075W, strain HOC1, hits give low values
[11] = locus YLR039C, strain RIC1, hits give low values
[12] = locus YLR058C, strain SHM2 (second series), hits give low values
[13] = locus YLR085C, strain ARP6, hits give low values
[14] = locus YLR262C, strain YPT6, hits give low values
[15] = locus YML094W, strain GIM5, hits give low values
[16] = locus YMR219W, strain ESC1, hits give low values
[17] = locus YMR263W, strain SAP30, hits give low values
[18] = locus YNL153C, strain GIM3, hits give low values
[19] = locus YNL298W, strain CLA4 (second series), hits give low values
[20] = locus YNL322C, strain KRE1, hits give low values
[21] = locus YNR030W, strain Alg12, hits give low values
[22] = locus YPL055C, strain LGE1, hits give low values
[23] = locus YPL241C, strain CIN2, hits give low values
[24] = locus YPR135W, strain CTF4, hits give low values
[25] = locus YAR019C, strain CDC15, hits give low values
[26] = locus YBL105C, strain PKC1, hits give low values
[27] = locus YBR135W, strain CKS1, hits give low values
[28] = locus YBR136W, strain MEC1, hits give low values
[29] = locus YBR160W, strain CDC28, hits give low values
[30] = locus YDL017W, strain CDC7, hits give low values
[31] = locus YDL028C, strain MPS1, hits give low values
[32] = locus YDL108W, strain KIN28, hits give low values
[33] = locus YDL132W, strain cdc53, hits give low values
[34] = locus YDL214C, strain PRR2, hits give low values
[35] = locus YDR052C, strain DBF4, hits give low values
[36] = locus YDR054C, strain cdc34, hits give low values
[37] = locus YDR226W, strain ADK1, hits give low values
[38] = locus YDR477W, strain SNF1, hits give low values
[39] = locus YER123W, strain YCK3, hits give low values
[40] = locus YER133W, strain GLC7, hits give low values
[41] = locus YFL009W, strain cdc4, hits give low values
[42] = locus YFR003C, strain YPI1, hits give low values
[43] = locus YFR019W, strain FAB1, hits give low values
[44] = locus YFR028C, strain CDC14, hits give low values
[45] = locus YGR040W, strain KSS1, hits give low values
[46] = locus YGR052W, strain FMP48, hits give low values
[47] = locus YGR092W, strain DBF2, hits give low values
[48] = locus YHR079C, strain IRE1, hits give low values
[49] = locus YHR082C, strain KSP1, hits give low values
[50] = locus YHR205W, strain SCH9, hits give low values
[51] = locus YIL147C, strain SLN1, hits give low values
[52] = locus YJL095W, strain BCK1, hits give low values
[53] = locus YJL128C, strain PBS2, hits give low values
[54] = locus YJL157C, strain FAR1, hits give low values
[55] = locus YJR016C, strain ILV3, hits give low values
[56] = locus YJR066W, strain TOR1 (second series), hits give low values
[57] = locus YJR066W, strain TOR1, hits give low values
[58] = locus YKL048C, strain ELM1, hits give low values
[59] = locus YKL067W, strain YNK1, hits give low values
[60] = locus YKL193C, strain SDS22, hits give low values
[61] = locus YKL203C, strain TOR2, hits give low values
[62] = locus YLR113W, strain HOG1, hits give low values
[63] = locus YLR133W, strain CKI1, hits give low values
[64] = locus YLR403W, strain SFP1, hits give low values
[65] = locus YML070W, strain DAK1, hits give low values
[66] = locus YMR001C, strain CDC5, hits give low values
[67] = locus YMR205C, strain PFK2 (second series), hits give low values
[68] = locus YMR277W, strain FCP1, hits give low values
[69] = locus YNL006W, strain LST8, hits give low values
[70] = locus YNL020C, strain ARK1, hits give low values
[71] = locus YNL183C, strain NPR1, hits give low values
[72] = locus YNL207W, strain RIO2, hits give low values
[73] = locus YNL222W, strain SSU72, hits give low values
[74] = locus YNL307C, strain MCK1 (second series), hits give low values
[75] = locus YOL136C, strain PFK27, hits give low values
[76] = locus YOR061W, strain CKA2, hits give low values
[77] = locus YOR119C, strain RIO1, hits give low values
[78] = locus YOR231W, strain MKK1, hits give low values
[79] = locus YOR329C, strain SCD5, hits give low values
[80] = locus YPL031C, strain PHO85, hits give low values
[81] = locus YPL153C, strain RAD53, hits give low values
[82] = locus YPL204W, strain HRR25, hits give low values
[83] = locus YPL209C, strain IPL1, hits give low values
[84] = locus YPL256C, strain CLN2, hits give low values
[85] = locus YPR025C, strain CCL1, hits give low values
[86] = locus YPR106W, strain ISR1, hits give low values
[87] = locus YPR111W, strain DBF20, hits give low values
[88] = strain NNK1, hits give low values
[89] = strain TSCII, hits give low values

Measured: normalized growth

CC1(C)CC(=O)c2c(S(C)(=O)=O)sc(Br)c2C1
inactive: [1] 0.951 | [2] 1.01 | [3] 0.995 | [4] 0.965 | [5] 0.988 | [6] 1.02 | locus YGR229C, strain SMI1, hits give low values 0.981 | [7] 0.921 | [8] 1.02 | [9] 1.03 | [10] 1.03 | locus YKL190W, strain CNB1, hits give low values 0.998 | [11] 0.91 | [12] 1.01 | [13] 0.881 | [14] 0.907 | [15] 0.977 | [16] 0.993 | [17] 0.983 | [18] 1.02 | [19] 0.98 | [20] 1 | [21] 1 | [22] 0.924 | [23] 0.954 | [24] 0.96

CC(O)(CNCc1ccc(Cl)cc1)CSc1ccccc1Cl (stereo not given)
inactive: [25] 0.977 | [26] 0.984 | [27] 0.99 | [28] 0.975 | [29] 0.998 | [30] 0.992 | [31] 0.972 | [3] 0.985 | [32] 0.987 | [33] 0.994 | [34] 0.959 | [35] 1 | [36] 0.988 | [37] 0.98 | [38] 0.952 | [39] 0.862 | [40] 0.952 | [41] 0.99 | locus YFL029C, strain CAK1, hits give low values 0.962 | [42] 0.986 | [43] 0.9 | [44] 0.985 | [45] 0.927 | [46] 1.08 | [47] 0.796 | [7] 0.938 | [48] 1 | [49] 1.03 | [50] 1.02 | [51] 0.978 | [52] 1.02 | [53] 1 | [54] 0.973 | [55] 0.991 | [56] 0.875 | [57] 0.998 | [58] 0.98 | [59] 0.971 | locus YKL101W, strain HSL1, hits give low values 0.963 | [60] 0.985 | [61] 0.981 | [62] 1.07 | [63] 0.976 | [64] 0.963 | [65] 0.974 | [66] 0.982 | [67] 0.977 | [68] 0.99 | [69] 0.997 | [70] 0.991 | locus YNL161W, strain CBK1, hits give low values 0.991 | [71] 1.02 | [72] 0.994 | [73] 0.985 | [74] 0.897 | locus YOL078W, strain AVO1, hits give low values 0.99 | [75] 0.975 | [76] 0.964 | [77] 0.928 | [78] 1.02 | [79] 0.992 | [80] 0.955 | [81] 0.951 | [82] 0.923 | [83] 0.984 | [84] 1.01 | [85] 0.988 | [86] 1 | [87] 0.998 | [88] 1 | [89] 0.987

N#CCC(=O)c1cccc(CSc2ccccc2Cl)c1
inactive: [25] 0.896 | [26] 0.944 | [27] 0.954 | [28] 0.967 | [29] 0.971 | [30] 0.982 | [31] 0.972 | [3] 0.974 | [32] 0.966 | [33] 0.977 | [35] 0.976 | [36] 0.987 | [37] 0.964 | [41] 0.983 | [42] 0.982 | [44] 0.965 | [47] 1.03 | [50] 0.992 | [51] 0.968 | [53] 1.04 | [55] 0.987 | [58] 0.937 | [60] 0.978 | [64] 1 | [66] 0.976 | [67] 0.812 | [68] 0.973 | [71] 0.584 | [72] 0.966 | [73] 0.961 | [74] 1.04 | [79] 0.969 | [83] 0.966 | [85] 0.972 | [86] 0.996 | [87] 0.968 | [88] 0.971 | [89] 0.973
active: [34] 0.617 | [38] 0.417 | [39] 0.243 | [40] 0.639 | [43] 0.31 | [45] 0.456 | [46] 0.473 | [7] 0.114 | [48] 0.209 | [49] 0.293 | [52] 0.213 | [54] 0.42 | [56] 0.313 | [57] 0.353 | [59] 0.59 | [61] 0.529 | [62] 0.56 | [63] 0.512 | [65] 0.405 | [69] 0.319 | [70] 0.437 | [75] 0.382 | [76] 0.553 | [77] 0.504 | [78] 0.43 | [80] 0.189 | [81] 0.21 | [82] 0.162 | [84] 0.343

O=C(Nc1ccccc1SCc1cccc(C(F)(F)F)c1)c1c(F)cccc1Cl
inactive: [1] 1 | [2] 1.03 | [3] 1 | [4] 1.01 | [5] 1.03 | [6] 1.02 | [7] 1.01 | [8] 0.998 | locus YJL187C, strain SWE1, hits give low values 1.02 | [9] 0.988 | [10] 0.998 | [11] 1.04 | [12] 1.01 | [13] 0.986 | [14] 0.984 | [15] 1 | [16] 1.02 | [17] 0.991 | [18] 1.02 | [19] 1.04 | [20] 1.02 | [21] 0.984 | locus YOL006C, strain TOP1, hits give low values 0.963 | [22] 1.02 | [23] 1.01 | [24] 0.942
